Bioassay records as filed in PubChem BioAssay.
FMDV inh = High Throughput Screening for Foot and Mouth Disease Virus Antivirals. FMDV antiviral cell-based qHTS. Potency, µM (highest dose often 57.9 µM), without a hit: at the top dose activity change, negative = inhibition, most hits filed as inhibitors. 410,000 tested, 1.2% active; calls by dose curve; tested in HEK293T cells; note: read-out not given here; potency is the fitted concentration of half-maximal effect; nearly all actives have a fitted effect of over 45% in size
Marburg entry inh = qHTS for inhibitors of binding or entry into cells for Marburg Virus. Marburg virus pseudotyped entry inhibition, cell reporter. Potency, µM (top dose mostly 37.8 µM), for inactives: at the highest dose activity change, negative = inhibition, most hits filed as inhibitors. 300,000 tested, 1.8% active; calls by dose curve; tested in HEK293 cells; note: potency is the fitted concentration of half-maximal effect
VACV Venus inh = qHTS for Stage-Specific Inhibitors of Vaccinia Orthopoxvirus: Venus Reporter Primary qHTS | Vaccinia virus Venus reporter expression, fluorescence | Potency, µM (top dose mostly 36.5 µM), for inactives: top-dose activity change, negative = inhibition, most hits filed as inhibitors | 330,000 tested, 0.46% active | AID 720580, 2013; calls by dose curve; tested in A549 cells; note: potency is the fitted concentration of half-maximal effect; nearly all actives have a fitted effect of over 30% in size
Vaccinia mCherry = qHTS for Stage-Specific Inhibitors of Vaccinia Orthopoxvirus: mCherry Reporter Primary qHTS; Vaccinia virus mCherry reporter infection, fluorescence; Potency, µM (titrated, usually from 36.5 µM), for inactives: top-dose activity change, negative = inhibition, hits mostly inhibitors; 310,000 tested, 0.63% active; AID 720579, 2013; calls by dose curve; tested in A549 cells; note: potency is the fitted concentration of half-maximal effect; nearly all actives have a fitted effect of over 35% in size
HCMV inh = qHTS Assay for inhibitors of the human cytomegalovirus (HCMV); HFF cells, HCMV-luciferase reporter, 72 h; active compounds read low; activity change, negative = inhibition, % at 57.5 µM; 410,000 tested, 4.5% active; in the data active = activity change below about -60%; inconclusive = no clear call, values can overlap the other calls; inactive = above about -39%
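Cell-based, HFFs, 1000 cells/well, 16 h 37C; cpds in DMSO + HCMV-luc, MOI 1 PFU/cell; 72 h 37C; OneGlo luminescence after 5 min RT; norm. to buffer vs Salinomycin 10uM.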
Lassa entry inh = qHTS for Inhibitors of binding or entry into cells for Lassa Virus; AID 540256, 2011; Lassa virus pseudotype entry inhibition, cell reporter; 300,000 tested, 1.2% active; Potency, µM (top dose mostly 37.9 µM), without a hit: top-dose activity change, negative = inhibition, actives largely listed as inhibitors; calls by dose curve; tested in HEK293 cells; note: potency is the fitted concentration of half-maximal effect; nearly all actives have a fitted effect of over 50% in size
* = called active by the depositor; i = inactive; ? = inconclusive; nt = no result shown; + = active, no number; ! = a repeat was not active; [ ] = another dose, or the depositor's remark. Sampled rows, rich in hits. Any-hit rate of the full collection: about 6.5%. % is set by controls: 0 for no effect and ±100 for the full control effect.

SMILES	FMDV inh	Marburg entry inh	VACV Venus inh	Vaccinia mCherry	HCMV inh	Lassa entry inh
CCCCCCCCn1ccc(=N)cc1	?	?	-12%	-15%	?	?
Cc1cccc(C(c2sc3nc(-c4ccco4)nn3c2O)N2CCN(Cc3ccccc3)CC2)c1 (centres undefined)	-5%	nt	-9%	-2%	70	-5%[46.1 µM]
CCOc1ccccc1NC(=O)Cn1c(=O)n(-c2ccc(Cl)cc2)c(=O)c2oc3ccccc3c21	1%	nt	-5%	i	17	2%[46.1 µM]
O=C1/C(=C/c2cccs2)COc2ccccc21	-43%	?	-1%	-8%	15	15%
CN(C)CC(=O)N[C@@H]1CC[C@@H](CC(=O)NCCN2CCCCC2)O[C@@H]1CO	-18%	nt	-11%	-9%	-100*	nt
CN(Cc1ccccc1)C(=O)c1ccc(CSc2nc3cccnc3n2Cc2ccccc2)cc1	?	nt	?	?	-71*	?
Fc1ccc(CNC(=S)Nc2cccc(C(F)(F)F)c2)cc1	-49%	?	?	-6%	-36	?
CC(C)C(C(=O)NC1CCCCC1)N1C(=O)C(=O)c2ccccc21 (centres undefined)	nt	nt	nt	nt	15	nt
CSCCC(NC(=O)CCC(=O)OC1CC[C@H]2[C@@H]3CC[C@H]4CC(=O)CC[C@]4(C)[C@H]3CC[C@]12C)C(=O)O (some centres undefined)	0%	nt	nt	nt	-10	nt
CCCCn1ccnc1C(=O)c1cc(S(=O)(=O)N2CCOCC2)ccc1C	-12%	?	nt	nt	-66*	-21%
CCCCCCCCCCn1ccc(=N)cc1	16µM*	?	?	?	-100*	1.8µM*
CC(=O)Nc1nc(-c2ccc([N+](=O)[O-])cc2)cs1	7%	2%	nt	nt	-85*	11%
CC1=C(C(=O)Nc2ccccc2)C(c2ccc(C(=O)O)cc2)n2ncnc2N1 (centres undefined)	-18%	nt	-7%	-16%	22	25%[46.1 µM]
Cc1ccc(-n2ncc(C(=O)NCCCN3CCCCC3)c2C2CCN(C(=O)OC(C)(C)C)CC2)cc1	-19%	nt	-14%	-15%	+	?
CCC(=O)Nc1c(C#N)c2nc3ccccc3nc2n1-c1ccc(C)cc1	?	nt	-9%	-6%	-27	nt
CSc1nc(N)c2ncn([C@@H]3O[C@H](COP(=O)(O)OP(=O)(O)O)[C@H](O)[C@H]3O)c2n1	nt	30%	nt	nt	nt	nt
CCSc1nc2ccccc2n1CC(N)=O	-17%	16%	nt	nt	-24	-1%
COc1ccc(C(=O)N/C(=C\c2ccccc2)C(=O)N2CCOCC2)cc1	5%	-1%	-13%	-1%	-35	10%
CC(=O)C1=C(C)NC(SCC(=O)c2ccc(Cl)cc2Cl)=C(C#N)C1c1ccco1 (centres undefined)	nt	-27%	-3%	i	-68*	?
Cc1nn(-c2ccccc2)c(-c2ccccc2)c1C(=O)O	-16%	26%	5%	nt	-67*	1%
COc1ccc(CNC(=S)Nc2ccc(OC)cc2)cc1	39%	0%	-11%	-10%	20	-16%
CCCC(=O)NC(c1cccc([N+](=O)[O-])c1)c1ccc2cccnc2c1O (centres undefined)	0%	nt	?	4µM*	-98*	nt
NS(=O)(=O)c1ccc(CCNC(=O)Nc2ccc(Cl)c(Cl)c2)cc1	25µM*	?	nt	nt	?	-28%
CCc1cc(SC#N)cc(C)c1NC(=O)CCl	-21%	?	?	?	-96*	?
O=C1c2[nH]nc(-c3ccccc3)c2C(c2ccccc2)N1c1cccc(C(F)(F)F)c1 (centres undefined)	?	nt	?	-18%	-108*	?
SMILES	FMDV inh	Marburg entry inh	VACV Venus inh	Vaccinia mCherry	HCMV inh	Lassa entry inh
O=C(CSc1nc(-c2cccc(F)c2)[nH]c1-c1ccccc1)Nc1ccc2c(c1)OCCO2	?	?	?	?	-106*	10µM*
O=C1/C(=C\c2ccccc2)CCc2c1[nH]c1ccccc21	4%	16µM*	nt	nt	-7	?
C=C(c1ccc2cc(OC)ccc2c1)[C@H](C#N)C1CCCC1	nt	nt	nt	nt	-22	nt
CCCN1CCN(CC2=C(C(=O)OCC)C(c3ccc(Cl)cc3)NC(=O)N2)CC1 (centres undefined)	0%	?	-11%	-25%	-10	-15%[46.1 µM]
CC[C@@H](C)[C@H](CN[C@H](CNC)C(C)C)NC[C@@H](C)c1ccc(CC(C)C)cc1	?	nt	?	?	-78*	nt
N#Cc1ccccc1Cn1c(=O)n(CCCCC(=O)NCc2ccc3c(c2)OCO3)c(=O)c2ccccc21	12%	14%[46.1 µM]	-14%	-18%	8	-29%[46.1 µM]
c1ccc(Nc2nc(N3CCOCC3)nc(N3CCOCC3)n2)cc1	?	?	?	nt	66	-14%
Cc1cc(-c2ccc(C)c(S(=O)(=O)Nc3ccccc3C(F)(F)F)c2)on1	-5%	nt	-4%	-8%	-13	24%[46.1 µM]
CCCCNc1ncnc2sc3c(c12)CCN(CCC)C3	-25%	nt	nt	nt	-62*	nt
Cc1oc2ccc(O)c(CN3CCCC3)c2c1C(=O)Nc1ccc(C(C)C)cc1	-23%	?	-15%	-13%	?	?
O=C(N/N=C/c1cc([N+](=O)[O-])ccc1O)Nc1ccccc1	3%	?	-21%	?	6	-28%
O=C(CCN1CCN(Cc2ccccc2)CC1)NNC(=O)Nc1cccc(Cl)c1	7%	0%[46.1 µM]	-28%	-15%	16	-10%[46.1 µM]
O=C(Nc1ccc(-c2nc3ccccc3[nH]2)cc1)c1ccco1	nt	-22%	-7%	3%	nt	?
N#C/C(=C\c1ccccc1[N+](=O)[O-])C(=O)NC1CCCCC1	35µM*	?	5%	-12%	83	?
Cc1cc(=O)[nH]c2nnc(SCc3ccc(Cl)cc3Cl)n12	5%	nt	0%	-9%	-25	11%[46.1 µM]
CC(=O)N1CCc2cc(NC(=O)c3ccc(C)cc3)ccc21	0%	?	nt	nt	77	16µM*
CCN(CC)CCNC(=S)Nc1ccc2nc(N3CCN(C)CC3)cc(C)c2c1	-4%	?	-27%	-16%	-16	?
O=C(C1CCN(c2ncnc3c2nc2n3CCCCC2)CC1)N1CCN(c2ccccc2F)CC1	?	nt	-18%	i	-64*!	-7%[46.1 µM]
